From ChEMBL document CHEMBL1961873, “Compounds: GSK PKIS; Assays: Nanosyn kinase panel” (2012) come the findings set out here.

Test [1] addresses Ribosomal protein S6 kinase alpha-6 (Homo sapiens) (UniProt Q9UK32). The note with it: at 1 µM.
Test [2] has as its target T1, Serine/threonine-protein kinase Sgk1 (Homo sapiens) (UniProt O00141).
T1 sequence (whole entry): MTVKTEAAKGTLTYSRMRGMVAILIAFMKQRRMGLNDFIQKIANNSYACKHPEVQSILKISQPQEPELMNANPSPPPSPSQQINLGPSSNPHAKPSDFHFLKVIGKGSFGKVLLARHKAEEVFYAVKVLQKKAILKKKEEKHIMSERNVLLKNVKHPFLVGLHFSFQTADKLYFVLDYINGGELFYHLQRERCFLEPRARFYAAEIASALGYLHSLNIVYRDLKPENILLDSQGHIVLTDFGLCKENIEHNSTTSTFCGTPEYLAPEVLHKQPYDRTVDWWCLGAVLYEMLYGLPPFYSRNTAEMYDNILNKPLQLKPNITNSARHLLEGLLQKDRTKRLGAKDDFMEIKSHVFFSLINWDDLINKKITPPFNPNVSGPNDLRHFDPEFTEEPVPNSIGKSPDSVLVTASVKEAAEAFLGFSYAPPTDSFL
The note with it: at 0.1 µM.

Test [3] addresses T1, Serine/threonine-protein kinase Sgk1 (Homo sapiens). The note with it: at 1 µM.
For test [4], the target named is T2, Serine/threonine-protein kinase Sgk2 (Homo sapiens) (UniProt Q9HBY8).
T2 sequence (whole entry): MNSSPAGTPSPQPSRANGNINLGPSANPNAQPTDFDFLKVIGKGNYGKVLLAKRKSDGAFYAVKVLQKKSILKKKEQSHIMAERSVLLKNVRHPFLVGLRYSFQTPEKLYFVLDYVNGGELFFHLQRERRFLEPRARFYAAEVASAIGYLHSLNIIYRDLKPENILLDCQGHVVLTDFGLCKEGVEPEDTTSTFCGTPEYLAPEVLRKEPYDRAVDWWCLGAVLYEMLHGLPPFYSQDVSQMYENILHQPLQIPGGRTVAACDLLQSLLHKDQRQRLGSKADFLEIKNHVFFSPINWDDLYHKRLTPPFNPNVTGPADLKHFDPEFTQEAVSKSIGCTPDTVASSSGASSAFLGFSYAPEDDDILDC
The settings on record: at 0.1 µM.

In test [5] the target is T2, Serine/threonine-protein kinase Sgk2 (Homo sapiens). The note with it: at 1 µM.
Test [6] concerns the target T3, Serine/threonine-protein kinase Sgk3 (Homo sapiens) (UniProt Q96BR1).
T3 sequence (whole entry): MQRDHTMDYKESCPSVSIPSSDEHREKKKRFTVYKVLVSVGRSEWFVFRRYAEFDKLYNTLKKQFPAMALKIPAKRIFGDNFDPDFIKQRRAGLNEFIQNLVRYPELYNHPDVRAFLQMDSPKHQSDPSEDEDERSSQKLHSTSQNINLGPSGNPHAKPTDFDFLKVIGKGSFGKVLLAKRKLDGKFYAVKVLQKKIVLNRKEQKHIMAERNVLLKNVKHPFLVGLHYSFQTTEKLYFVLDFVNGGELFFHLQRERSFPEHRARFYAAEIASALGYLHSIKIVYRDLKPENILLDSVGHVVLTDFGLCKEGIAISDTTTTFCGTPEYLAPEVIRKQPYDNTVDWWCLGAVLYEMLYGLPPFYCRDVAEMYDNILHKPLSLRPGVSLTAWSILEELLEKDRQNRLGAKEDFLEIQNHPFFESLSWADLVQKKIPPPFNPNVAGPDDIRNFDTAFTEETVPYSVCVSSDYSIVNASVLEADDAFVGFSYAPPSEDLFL
The settings on record: at 0.1 µM.

The target in test [7] is T3, Serine/threonine-protein kinase Sgk3 (Homo sapiens). The note with it: at 1 µM.
Test [8] concerns the target 5'-AMP-activated protein kinase catalytic subunit alpha-1 (Homo sapiens) (UniProt Q13131). The note with it: at 0.1 µM.
The target is the same in test [9]. The settings on record: at 1 µM.
Test [10] addresses 5'-AMP-activated protein kinase catalytic subunit alpha-2 (Homo sapiens) (UniProt P54646). The note with it: at 0.1 µM.
Test [11] has the same target. The note with it: at 1 µM.
In test [12] the target is T4, NUAK family SNF1-like kinase 1 (Homo sapiens) (UniProt O60285).
T4 sequence (whole entry): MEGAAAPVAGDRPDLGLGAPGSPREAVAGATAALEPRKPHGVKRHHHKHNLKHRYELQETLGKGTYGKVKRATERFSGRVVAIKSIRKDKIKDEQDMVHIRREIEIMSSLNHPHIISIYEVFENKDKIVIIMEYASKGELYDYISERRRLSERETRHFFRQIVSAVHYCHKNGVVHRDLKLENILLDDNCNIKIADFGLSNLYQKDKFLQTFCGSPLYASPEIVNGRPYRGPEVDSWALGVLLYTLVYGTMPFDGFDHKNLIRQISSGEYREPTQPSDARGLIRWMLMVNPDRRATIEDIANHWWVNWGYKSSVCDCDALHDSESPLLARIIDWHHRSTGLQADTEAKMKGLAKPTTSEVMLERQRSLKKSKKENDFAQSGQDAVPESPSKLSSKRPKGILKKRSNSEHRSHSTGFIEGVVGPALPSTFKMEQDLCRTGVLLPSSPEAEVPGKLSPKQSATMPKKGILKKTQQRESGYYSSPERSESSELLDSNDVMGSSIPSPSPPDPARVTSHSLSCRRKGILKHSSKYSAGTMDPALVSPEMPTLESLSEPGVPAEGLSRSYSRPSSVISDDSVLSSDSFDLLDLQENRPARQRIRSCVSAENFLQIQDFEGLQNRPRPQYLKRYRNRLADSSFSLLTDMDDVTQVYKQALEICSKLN
The settings on record: at 0.1 µM.

For test [13], the target named is T4, NUAK family SNF1-like kinase 1 (Homo sapiens). The settings on record: at 1 µM.
In test [14] the target is T5, Serine/threonine-protein kinase BRSK1 (Homo sapiens) (UniProt Q8TDC3).
T5 sequence (whole entry): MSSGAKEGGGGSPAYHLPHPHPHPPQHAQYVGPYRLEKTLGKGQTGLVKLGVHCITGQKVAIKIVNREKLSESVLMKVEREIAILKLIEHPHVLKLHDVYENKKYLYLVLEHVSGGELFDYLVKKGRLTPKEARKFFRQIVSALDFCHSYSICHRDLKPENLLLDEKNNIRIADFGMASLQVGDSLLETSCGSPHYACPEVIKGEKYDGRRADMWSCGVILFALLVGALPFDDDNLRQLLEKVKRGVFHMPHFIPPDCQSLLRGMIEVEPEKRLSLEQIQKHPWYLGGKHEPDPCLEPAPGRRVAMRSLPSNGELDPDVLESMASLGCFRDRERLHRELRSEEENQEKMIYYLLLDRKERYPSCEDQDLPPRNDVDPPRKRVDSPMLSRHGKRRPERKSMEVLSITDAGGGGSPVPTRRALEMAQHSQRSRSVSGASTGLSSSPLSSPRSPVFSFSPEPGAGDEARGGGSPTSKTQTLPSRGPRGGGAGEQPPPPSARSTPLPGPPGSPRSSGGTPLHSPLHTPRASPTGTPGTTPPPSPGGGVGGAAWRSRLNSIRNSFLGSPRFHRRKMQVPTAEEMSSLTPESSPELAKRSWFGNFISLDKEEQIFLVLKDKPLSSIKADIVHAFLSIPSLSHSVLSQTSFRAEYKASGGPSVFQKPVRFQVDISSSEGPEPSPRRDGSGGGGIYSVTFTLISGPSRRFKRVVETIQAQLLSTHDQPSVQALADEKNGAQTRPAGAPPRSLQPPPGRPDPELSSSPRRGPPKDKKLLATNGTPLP
The note with it: at 0.1 µM.

Test [15] deals with T5, Serine/threonine-protein kinase BRSK1 (Homo sapiens). The note with it: at 1 µM.
Test [16] addresses T6, Serine/threonine-protein kinase BRSK2 (Homo sapiens) (UniProt Q8IWQ3).
T6 sequence (whole entry): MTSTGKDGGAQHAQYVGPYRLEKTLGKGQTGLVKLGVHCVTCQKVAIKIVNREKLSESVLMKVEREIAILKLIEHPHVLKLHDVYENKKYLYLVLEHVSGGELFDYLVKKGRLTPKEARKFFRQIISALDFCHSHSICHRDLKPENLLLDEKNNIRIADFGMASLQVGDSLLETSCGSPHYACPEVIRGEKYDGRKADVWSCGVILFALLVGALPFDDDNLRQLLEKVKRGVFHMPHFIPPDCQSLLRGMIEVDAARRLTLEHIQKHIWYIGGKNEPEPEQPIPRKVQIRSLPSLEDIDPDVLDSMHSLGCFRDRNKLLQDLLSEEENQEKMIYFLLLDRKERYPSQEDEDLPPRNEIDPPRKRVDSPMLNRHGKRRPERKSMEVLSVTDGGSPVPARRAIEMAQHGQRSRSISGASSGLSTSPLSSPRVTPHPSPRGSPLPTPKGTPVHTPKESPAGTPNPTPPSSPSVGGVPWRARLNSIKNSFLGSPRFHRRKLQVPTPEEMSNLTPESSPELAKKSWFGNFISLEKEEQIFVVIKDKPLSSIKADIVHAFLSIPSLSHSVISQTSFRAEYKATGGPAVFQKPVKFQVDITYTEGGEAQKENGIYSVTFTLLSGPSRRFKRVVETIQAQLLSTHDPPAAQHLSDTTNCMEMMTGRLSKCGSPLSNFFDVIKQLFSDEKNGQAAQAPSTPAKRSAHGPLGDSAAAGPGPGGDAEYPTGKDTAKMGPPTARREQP
The note with it: at 0.1 µM.

Test [17] addresses T6, Serine/threonine-protein kinase BRSK2 (Homo sapiens). The note with it: at 1 µM.
Test [18] deals with Calcium/calmodulin-dependent protein kinase type 1D (Homo sapiens) (UniProt Q8IU85). The note with it: at 0.1 µM.
Calcium/calmodulin-dependent protein kinase type 1D (Homo sapiens), sequence (Q8IU85 whole entry, looked up): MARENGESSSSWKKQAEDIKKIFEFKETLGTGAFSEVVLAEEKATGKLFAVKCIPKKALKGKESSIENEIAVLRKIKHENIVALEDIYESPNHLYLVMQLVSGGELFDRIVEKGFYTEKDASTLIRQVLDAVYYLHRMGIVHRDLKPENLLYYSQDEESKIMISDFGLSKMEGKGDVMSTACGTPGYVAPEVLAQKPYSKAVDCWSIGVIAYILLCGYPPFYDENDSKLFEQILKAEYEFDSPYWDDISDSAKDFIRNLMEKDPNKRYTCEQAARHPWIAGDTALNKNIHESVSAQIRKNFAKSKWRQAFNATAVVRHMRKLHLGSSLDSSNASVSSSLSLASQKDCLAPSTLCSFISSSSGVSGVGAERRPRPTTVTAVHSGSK
Test [19] has the same target. The note with it: at 1 µM.
In test [20] the target is Calcium/calmodulin-dependent protein kinase type II subunit alpha (Homo sapiens) (UniProt Q9UQM7). The settings on record: at 0.1 µM.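 Also: reported values are averages (mean inhibition of CAMK2A).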
Calcium/calmodulin-dependent protein kinase type II subunit alpha (Homo sapiens), sequence (Q9UQM7 whole entry): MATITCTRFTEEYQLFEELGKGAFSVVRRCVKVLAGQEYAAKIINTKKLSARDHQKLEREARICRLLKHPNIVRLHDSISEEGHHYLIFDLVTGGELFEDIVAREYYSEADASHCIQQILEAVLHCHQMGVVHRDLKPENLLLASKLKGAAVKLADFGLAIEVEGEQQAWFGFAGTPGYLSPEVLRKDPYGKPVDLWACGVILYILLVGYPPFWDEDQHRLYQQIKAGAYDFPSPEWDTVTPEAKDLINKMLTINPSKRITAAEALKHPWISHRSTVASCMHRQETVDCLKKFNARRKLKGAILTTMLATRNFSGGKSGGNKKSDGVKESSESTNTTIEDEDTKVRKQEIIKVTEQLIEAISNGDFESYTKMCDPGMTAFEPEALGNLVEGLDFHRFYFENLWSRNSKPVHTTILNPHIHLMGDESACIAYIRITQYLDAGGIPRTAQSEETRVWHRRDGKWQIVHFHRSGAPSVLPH

5'-AMP-activated protein kinase catalytic subunit alpha-2 (Homo sapiens), sequence (P54646 whole entry, looked up): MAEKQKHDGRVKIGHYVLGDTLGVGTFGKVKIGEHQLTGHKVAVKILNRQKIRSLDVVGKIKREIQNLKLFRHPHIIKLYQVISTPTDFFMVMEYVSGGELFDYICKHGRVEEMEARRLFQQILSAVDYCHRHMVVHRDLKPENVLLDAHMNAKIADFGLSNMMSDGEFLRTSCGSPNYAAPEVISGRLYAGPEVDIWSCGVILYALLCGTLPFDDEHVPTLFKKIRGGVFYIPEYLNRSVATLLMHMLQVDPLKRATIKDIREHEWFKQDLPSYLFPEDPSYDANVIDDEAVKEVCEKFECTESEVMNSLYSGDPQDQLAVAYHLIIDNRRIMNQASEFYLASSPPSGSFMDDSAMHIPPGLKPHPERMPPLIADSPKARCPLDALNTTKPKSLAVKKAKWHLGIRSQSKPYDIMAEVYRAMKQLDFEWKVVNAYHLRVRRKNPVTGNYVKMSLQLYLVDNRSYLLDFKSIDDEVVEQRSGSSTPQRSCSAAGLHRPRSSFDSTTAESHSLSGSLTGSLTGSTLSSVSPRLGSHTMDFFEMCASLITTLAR
5'-AMP-activated protein kinase catalytic subunit alpha-1 (Homo sapiens), sequence (Q13131 whole entry, looked up): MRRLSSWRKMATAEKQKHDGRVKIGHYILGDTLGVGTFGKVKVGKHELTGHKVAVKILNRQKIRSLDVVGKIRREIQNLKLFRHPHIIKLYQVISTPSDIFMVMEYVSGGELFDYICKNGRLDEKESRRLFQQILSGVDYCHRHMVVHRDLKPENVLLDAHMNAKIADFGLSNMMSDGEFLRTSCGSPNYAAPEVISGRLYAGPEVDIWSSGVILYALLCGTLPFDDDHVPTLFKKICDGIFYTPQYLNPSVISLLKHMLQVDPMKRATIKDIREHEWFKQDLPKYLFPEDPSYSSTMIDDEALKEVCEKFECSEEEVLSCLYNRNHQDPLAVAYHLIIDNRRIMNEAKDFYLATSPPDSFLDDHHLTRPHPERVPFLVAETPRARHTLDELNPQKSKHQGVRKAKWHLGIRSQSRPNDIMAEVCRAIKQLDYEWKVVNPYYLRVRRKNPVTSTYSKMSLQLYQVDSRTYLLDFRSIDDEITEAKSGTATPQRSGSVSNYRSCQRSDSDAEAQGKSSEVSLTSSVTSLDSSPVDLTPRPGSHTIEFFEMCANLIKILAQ
Ribosomal protein S6 kinase alpha-6 (Homo sapiens), sequence (Q9UK32 whole entry): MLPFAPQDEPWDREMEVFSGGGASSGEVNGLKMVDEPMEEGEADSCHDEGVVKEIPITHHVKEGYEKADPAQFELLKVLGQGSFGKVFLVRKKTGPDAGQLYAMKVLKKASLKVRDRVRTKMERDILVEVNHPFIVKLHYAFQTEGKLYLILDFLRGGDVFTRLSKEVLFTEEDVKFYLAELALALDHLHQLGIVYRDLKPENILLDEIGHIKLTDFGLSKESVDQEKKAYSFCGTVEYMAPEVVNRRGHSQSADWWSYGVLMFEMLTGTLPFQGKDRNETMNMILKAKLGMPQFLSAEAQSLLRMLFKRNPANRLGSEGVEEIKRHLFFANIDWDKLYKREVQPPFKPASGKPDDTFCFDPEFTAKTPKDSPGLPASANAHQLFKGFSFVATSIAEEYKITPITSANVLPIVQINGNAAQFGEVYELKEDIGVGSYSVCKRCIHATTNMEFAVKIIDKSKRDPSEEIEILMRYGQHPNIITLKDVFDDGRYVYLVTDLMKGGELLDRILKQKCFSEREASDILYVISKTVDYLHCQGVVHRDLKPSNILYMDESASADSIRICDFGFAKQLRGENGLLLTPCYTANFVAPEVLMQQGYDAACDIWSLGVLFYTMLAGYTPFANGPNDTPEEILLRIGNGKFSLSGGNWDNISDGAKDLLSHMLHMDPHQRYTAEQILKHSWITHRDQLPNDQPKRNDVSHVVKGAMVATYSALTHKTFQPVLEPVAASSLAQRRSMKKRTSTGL

In general, inhibition refers to the drop in the measured response relative to a control, in per cent. Take `NS(=O)(=O)c1ccc(N/N=C2\C(=O)Nc3ccc(Cl)cc32)cc1`: the inhibition in test [1] came to 3.15%; in test [2], 3.68%; in [3], 7.28%; in [4] it was 2.41%; in test [5] it was 5.65%; in test [6] it was 4.29%. In addition, the inhibition in [7] amounted to 3.61%; in [8] it was 6.79%; in [9], 16.1%; in test [10] it was 1.86%; in test [11], 12.9%; in [12] it was 11%. Moreover, the inhibition in test [13] was 48.9%; in [14] it was 0.76%; in [15], 8.96%; in [16] it was 3.16%; in test [17] it was 14.9%; in test [18], 0.02%. The inhibition is 0.47% in [19] and 2.65% in [20].
On to `CC(C)c1ccc2c(c1)NC(=O)/C2=N/Nc1ccc(S(N)(=O)=O)cc1`, for which the inhibition in test [1] was 0.17%; in [2] it was 0.54%; in test [3], 0.73%; in test [4], 5.31%; in test [5], -4.03%; in test [6], 4.97%. For the same compound, the inhibition was -1.88% in test [7]; -0.83% in test [8]; 0.29% in test [9]; 1.03% in test [10]; 0.27% in test [11]; 11% in test [12]. Further, the inhibition in test [13] is 41.7%; in test [14], 0.3%; in test [15] it was 1.21%; in [16], -0.18%; in [17], 7.2%; in test [18], -0.63%. Also, the figures for the inhibition in test [19] and in [20] were 1.05% and -0.9%, respectively.
As for `COC(=O)c1cncc(/C=C/c2c(C)cc(O)cc2C)c1`, the inhibition was determined as 6.87% in test [1]; 3.1% in [2]; 4.65% in test [3]; 3.28% in test [4]; 2.28% in test [5]; 2.89% in test [6]. In addition, the inhibition in test [7] came to 4.83%; in test [8], 2.38%; in test [9], 5.18%; in [10] it was 0.21%; in [11] it was 2.21%; in [12] it was 3.22%. The inhibition was 8.1% in test [13]; -1.29% in [14]; 7.61% in test [15]; 1.09% in [16]; 6.54% in [17]; -0.5% in test [18]. Also, the values for the inhibition in test [19] and in test [20] were -0.32% and 1.91%, respectively.
